# Results filed as inconclusive are left out. Calls of active or inactive are those of the source. Rule for the calls, unless noted: active = hit-call score of the fitted dose curve at least 0.9, where 1 is the maximum; inactive = score below 0.9.
# How the values were obtained:
# [1] = CCTE_Shafer_MEA_acute_burst_percentage_mean: CCTE's Neural Acute Assay for Percentage of Spikes in a Burst, Shafer Lab (AID 2284017);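 for AC50: curve fitted for loss of signal so potency reflects decreased burst percentage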
# How it was run: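 Primary rat cortical neurons on 16-electrode MEA wells; 40 min baseline recorded at DIV 13 or 15, then 40 min after compound (0.03-40 uM) at 37 C. Well-mean fraction of spikes in single-electrode bursts; percent change from baseline, DMSO as negative control.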
# [2] = CCTE_Shafer_MEA_acute_burst_percentage_std: CCTE's Neural Acute Assay for Standard Deviation of Burst Percentage, Shafer Lab (AID 2284018);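 note: fitted in the negative direction so actives lower burst percentage SD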
# How it was run: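 Primary rat cortical neurons on 16-electrode MEA wells were recorded 40 min at baseline (DIV 13 or 15), then 40 min after compound (0.03-40 uM), at 37 C. Well value is SD across electrodes of spikes-in-bursts/total spikes; endpoint is percent change, DMSO-referenced.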
# [3] = CCTE_Shafer_MEA_acute_per_network_burst_spike_number_std: CCTE's Neural Acute Assay for Standard Deviation of Number of Spikes in a Network Burst, Shafer Lab (AID 2284020);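 note: fitted for decrease in spike-number SD versus DMSO so actives lower it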
# How it was run: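 Primary rat cortical neurons on 48-well MEAs (16 electrodes/well) recorded at DIV 13 or 15: 40-min baseline, then 40 min with compound (0.03-40 uM), 37 C. Value is percent change in SD of spikes per network burst, relative to DMSO.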
# [4] = CCTE_Shafer_MEA_acute_per_network_burst_electrodes_number_mean: CCTE's Neural Acute Assay for Mean Number of Electrodes in a Network Burst, Shafer Lab (AID 2284021);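 note: curves fitted for decreases only so hits reduce electrodes per burst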
# How it was run: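 Rat primary cortical neurons on 48-well MEAs, DIV 13 or 15, were treated at 0.03-40 uM. Spikes were detected at 8x rms noise and recorded at 37 C. The mean electrodes per network burst in a 40 min exposure recording was expressed as percent change from a 40 min baseline.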
# [5] = CCTE_Shafer_MEA_acute_network_burst_percentage: CCTE's Neural Acute Assay for Percentage of Network Bursts, Shafer Lab (AID 2284022);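 note: curves fitted for loss so actives lower network burst percentage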
# How it was run: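 Rat primary cortical neuron networks on 48-well MEA plates, DIV 13 or 15, treated acutely with compound (0.03-40 uM, at least three wells). Percent of spikes within network bursts compared between 40-min recordings before and during exposure at 37 C, expressed as percent change.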
# [6] = CCTE_Shafer_MEA_acute_cross_correlation_area: CCTE's Neural Acute Assay for Area of Cross Correlation, Shafer Lab (AID 2284024);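 note: curves fitted for loss of cross-correlation area so actives lower synchrony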
# How it was run: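 Rat primary cortical neurons on 48-well MEA, DIV 13 or 15; compounds 0.03-40 uM. Baseline and post-exposure 40 min recordings at 37 C; percent change in area under pooled inter-electrode cross-correlation near zero lag, relative to DMSO.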
# [7] = CCTE_Shafer_MEA_acute_cross_correlation_HWHM: CCTE's Neural Acute Assay for Cross Correlation at Half Width at Half Maximum, Shafer Lab (AID 2284026);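 note: percent change per well from pre-dose baseline in spike cross-correlogram half width; hits are a decrease in cross-correlogram half width relative to DMSO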;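 for outcome: spontaneous network firing of rat primary cortical neurons on multiwell microelectrode arrays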
# How it was run: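 Rat primary cortical neurons on 48-well MEA plates; 40-min baseline and 40-min post-exposure recordings at 37 C on DIV 13 or 15, compounds 0.03-40 uM. Spikes detected at 8x rms noise; percent change in cross-correlogram HWHM per well vs baseline.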
# [8] = CCTE_Shafer_MEA_acute_synchrony_index: CCTE's Neural Acute Assay for Synchrony, Shafer Lab (AID 2284027);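 note: network synchrony index of spontaneous spiking in primary rat cortical neurons on MEAs; fitted for loss of signal so actives lower synchrony relative to DMSO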
# How it was run: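 Spontaneous firing of mature rat cortical networks is captured extracellularly on microelectrode arrays at 37 C, with wells needing ≥10 active electrodes. Each compound (0.03-40 uM) is judged by the change in synchrony index from baseline over 40 min.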
# [9] = CCTE_Shafer_MEA_dev_firing_rate_mean: CCTE's Neural Network Formation Assay for Mean Firing Rate, Shafer Lab (AID 2284031);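 for AC50: curve fitted for loss of firing so AC50 reflects decreased mean firing rate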
# How it was run: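 Developing rat cortical networks on MEA plates undergo 12-day compound exposure. Firing frequency, averaged across active electrodes, is integrated as area under the curve over four recording days, referenced to DMSO.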
# [10] = CCTE_Shafer_MEA_dev_active_electrodes_number: CCTE's Neural Network Formation Assay for Number of Active Electrodes, Shafer Lab (AID 2284040; active = hit-call score of the fitted dose curve at least 0.9, where 1 is the maximum;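 for AC50: potency for loss of active electrodes versus DMSO so lower counts are hits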)
# How it was run: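 Rat cortical primary cultures, 1.5 x 10^5 cells/well, PEI-coated MEA, laminin drop. Continuous exposure DIV 0–12; full media/compound change DIV 5, 9. Readout: electrodes with mean firing ≥5 spikes/min; AUC across days; loss vs DMSO.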
# [11] = CCTE_Shafer_MEA_dev_burst_rate: CCTE's Neural Network Formation Assay for Burst Rate, Shafer Lab (AID 2284042);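 for AC50: potency for loss of burst rate below DMSO control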
# How it was run: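 Rat primary cortical cultures on PEI/laminin MEA; compound from plating, re-dosed at DIV 5, 9 media change. Single-electrode bursts/recording length, well mean of active electrodes; AUC over DIV 5–12 recordings; loss-of-signal vs DMSO.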
# [12] = CCTE_Shafer_MEA_dev_per_burst_interspike_interval: CCTE's Neural Network Formation Assay for Burst Interspike Interval, Shafer Lab (AID 2284044);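 note: mean spike spacing inside bursts as AUC over recordings on days 5 7 9 12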;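 for AC50: potency for a decrease of within-burst interspike interval below DMSO level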
# How it was run: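 Primary rat cortical neurons on 48-well MEA plates, exposed from day 0 through day 12, treatment renewed at DIV 5 and 9. Within-burst interspike interval recorded days 5, 7, 9, 12, well-averaged, summarised as AUC; negative fit versus DMSO.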
# [13] = CCTE_Shafer_MEA_dev_burst_duration_mean: CCTE's Neural Network Formation Assay for Mean Burst Duration, Shafer Lab (AID 2284045);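 for AC50: curve fitted for loss meaning shorter burst duration than DMSO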
# How it was run: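 Primary rat cortical neurons on PEI-coated 16-electrode MEA wells, exposed from plating through day 12 with compound renewed at DIV 5 and 9; spontaneous activity recorded days 5, 7, 9, 12. Well-mean burst duration collapsed as trapezoidal AUC, fitted for loss versus DMSO.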
# [14] = CCTE_Shafer_MEA_dev_interburst_interval_mean: CCTE's Neural Network Formation Assay for Mean Interburst Interval, Shafer Lab (AID 2284046);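 note: well-mean interburst interval of bursting electrodes as AUC over four recording days; curve fitted for decrease in interburst interval relative to DMSO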
# How it was run: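 Rat cortical neurons, 1.5 x 10^5 cells/well, 48-well MEA; compound from day 0 through DIV 12, media and treatment renewed DIV 5/9. Recordings DIV 5, 7, 9, 12; well-mean interburst interval → trapezoidal AUC, loss direction vs DMSO.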
# [15] = CCTE_Shafer_MEA_dev_inter_network_spike_interval_mean: CCTE's Neural Network Formation Assay for Mean Inter-network Spike Interval, Shafer Lab (AID 2284047)
# How it was run: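 Primary rat cortical neurons on PEI-coated 48-well MEAs (16 electrodes/well) were exposed from plating day 0 to DIV 12, with dosing renewed at DIV 5 and 9. Recordings at DIV 5, 7, 9, 12 were collapsed by trapezoidal AUC, loss-of-signal fit vs DMSO.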
# [16] = target: Estrogen receptor (Homo sapiens) (UniProt P03372); assay: CCTE_Deisenroth_AIME_384WELL_LUC_Active: CCTE's 384-well Estrogen Receptor Transactivation Assay with AIME metabolic competence (ERTA luciferase; metabolism positive), Deisenroth Lab (AID 2284030; active = hit-call score of the fitted dose curve at least 0.9, where 1 is the maximum)
# How it was run: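 Chemicals (10-point, 0.002-200 uM) were first incubated 2 hours with alginate-immobilized induced male Sprague Dawley rat liver S9. The conditioned medium was then applied to VM7Luc4E2 cells for 24 hours, with ER luciferase induction read by luminescence relative to 17beta-estradiol.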
# [17] = CCTE_Deisenroth_AIME_384WELL_CTox_Active: Cytotoxicity Assessment (CTOX) in CCTE's 384-well Estrogen Receptor Transactivation Assay with AIME metabolic competence (metabolism positive), Deisenroth Lab (AID 2284037; active = hit-call score of the fitted dose curve at least 0.9, where 1 is the maximum;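 note: chemicals first conditioned 2 h by alginate-bound induced rat liver S9 before cells; activity means signal loss indicating cell death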)
# How it was run: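 VM7Luc4E2 breast cells received medium pre-incubated 2 h with chemical over alginate microspheres holding induced male Sprague Dawley rat liver S9; viability read 24 h later by protease-substrate fluorescence. Loss of signal, bidirectional fit, 0.002–200 uM.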
# [18] = CCTE_Deisenroth_AIME_384WELL_CTox_Inactive: Cytotoxicity Assessment (CTOX) in CCTE's 384-well Estrogen Receptor Transactivation Assay without AIME metabolic competence (metabolism negative), Deisenroth Lab (AID 2284039; active = hit-call score of the fitted dose curve at least 0.9, where 1 is the maximum;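 note: cell viability via live-cell protease substrate cleaved to fluorescent probe; cells exposed 24 h to medium preincubated 2 h with alginate-water beads without S9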)
# How it was run: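 VM7Luc4E2 human breast cells received conditioned medium from a 2 h incubation of chemical with alginate-water microspheres (no S9), then were exposed 24 h. Viability was read as protease-substrate cleavage to a fluorescent probe; loss of signal was fitted bidirectionally over 0.002–200 uM.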
# [19] = target: Estrogen receptor (Homo sapiens) (UniProt P03372); assay: CCTE_Deisenroth_AIME_384WELL_LUC_Shift: CCTE's 384-well Estrogen Receptor Transactivation Assay with AIME metabolic competence data shift (ERTA luciferase; difference in metabolism positive and negative), Deisenroth Lab (AID 2284041);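 note: shift is response with S9 minus without S9 so positive means metabolism raised ER signal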
# How it was run: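 Here, parent compounds undergo 2 h phase I metabolism by PB/BNF-induced rat S9 before 24 h transactivation in VM7Luc4E2 cells; the curve models S9-positive minus S9-negative response over a 10-point series.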
# Chain of Estrogen receptor (Homo sapiens) (P03372 whole entry, looked up): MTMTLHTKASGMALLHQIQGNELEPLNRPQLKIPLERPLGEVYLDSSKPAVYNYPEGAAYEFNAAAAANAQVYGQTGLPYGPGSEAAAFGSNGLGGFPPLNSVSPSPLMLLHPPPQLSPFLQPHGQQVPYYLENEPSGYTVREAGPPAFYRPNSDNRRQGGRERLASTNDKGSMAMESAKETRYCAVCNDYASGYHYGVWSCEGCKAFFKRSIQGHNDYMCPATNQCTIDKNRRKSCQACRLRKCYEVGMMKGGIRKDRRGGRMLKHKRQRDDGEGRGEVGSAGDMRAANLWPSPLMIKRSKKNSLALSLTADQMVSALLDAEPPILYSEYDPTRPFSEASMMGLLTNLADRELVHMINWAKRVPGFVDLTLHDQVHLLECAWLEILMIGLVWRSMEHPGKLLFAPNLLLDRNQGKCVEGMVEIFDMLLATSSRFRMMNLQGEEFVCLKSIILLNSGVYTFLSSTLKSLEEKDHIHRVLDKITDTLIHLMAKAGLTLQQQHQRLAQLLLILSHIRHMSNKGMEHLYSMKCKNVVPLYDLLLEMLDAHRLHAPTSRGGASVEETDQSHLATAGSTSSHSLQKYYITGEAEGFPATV
smiles,measurement,setting,value
CCN(CC)N=O,outcome,[1],inactive
same,outcome,[2],inactive
same,outcome,[3],inactive
same,outcome,[4],inactive
same,outcome,[5],inactive
same,outcome,[6],inactive
same,outcome,[7],inactive
same,outcome,[8],inactive
O=P(OCCCl)(OCCCl)OCCCl,outcome,[1],inactive
same,outcome,[2],inactive
same,outcome,[3],inactive
same,outcome,[4],inactive
same,outcome,[5],inactive
same,outcome,[6],inactive
same,outcome,[7],inactive
same,outcome,[8],inactive
same,outcome,[9],inactive
same,outcome,[10],inactive
same,outcome,[11],inactive
same,outcome,[12],inactive
same,outcome,[13],inactive
same,outcome,[14],inactive
same,outcome,[15],inactive
N#CC(Br)Br,outcome,[1],inactive
same,outcome,[2],inactive
same,outcome,[3],inactive
same,outcome,[4],inactive
same,outcome,[5],inactive
same,outcome,[6],inactive
same,outcome,[7],inactive
same,outcome,[8],inactive
C[N+](C)(C)CC1CO1 (stereo unspecified),outcome,[1],inactive
same,outcome,[2],inactive
same,outcome,[3],inactive
same,outcome,[4],inactive
same,outcome,[5],inactive
same,outcome,[6],inactive
same,outcome,[7],inactive
same,outcome,[8],inactive
same,outcome,[16],inactive
same,outcome,[17],inactive
same,outcome,[18],inactive
same,outcome,[19],inactive
CC(C)(OOC(C)(C)c1ccccc1)c1ccccc1,outcome,[1],inactive
same,outcome,[2],inactive
same,outcome,[3],inactive
same,outcome,[4],inactive
same,outcome,[5],inactive
same,outcome,[6],inactive
same,outcome,[7],inactive
same,outcome,[8],inactive
[Cl-].[Cl-].[Hg+2],AC50,[1],20 µM (active)
same,outcome,[2],inactive
same,outcome,[3],inactive
same,AC50,[4],24.6 µM (active)
same,outcome,[5],inactive
same,outcome,[6],inactive
same,AC50,[7],29.3 µM (active)
same,AC50,[8],28.2 µM (active)
same,AC50,[9],0.911 µM (active)
same,AC50,[10],0.543 µM (active)
same,AC50,[11],0.923 µM (active)
same,AC50,[12],0.869 µM (active)
same,AC50,[13],0.881 µM (active)
same,AC50,[14],0.318 µM (active)
same,outcome,[15],inactive
CC(C)(C)C(O)(CCc1ccc(Cl)cc1)Cn1cncn1 (stereo unspecified),outcome,[1],inactive
same,outcome,[2],inactive
same,outcome,[3],inactive
same,outcome,[4],inactive
same,outcome,[5],inactive
same,outcome,[6],inactive
same,AC50,[7],20 µM (active)
same,outcome,[8],inactive
same,outcome,[9],inactive
same,AC50,[10],5.02 µM (active)
same,outcome,[11],inactive
same,outcome,[12],inactive
same,outcome,[13],inactive
same,outcome,[14],inactive
same,outcome,[15],inactive
CN(C)[C@@H]1C(=O)C(C(N)=O)=C(O)[C@@]2(O)C(=O)C3=C(O)c4c(O)cccc4[C@@](C)(O)[C@H]3C[C@@H]12,outcome,[9],inactive
same,outcome,[17],inactive
same,AC50,[18],103 µM (active)
same,outcome,[10],inactive
same,outcome,[11],inactive
same,outcome,[12],inactive
same,outcome,[13],inactive
same,outcome,[14],inactive
same,outcome,[15],inactive
ClCCOCCCl,outcome,[1],inactive
same,outcome,[2],inactive
same,outcome,[3],inactive
same,outcome,[4],inactive
same,outcome,[5],inactive
same,outcome,[6],inactive
same,outcome,[7],inactive
same,outcome,[8],inactive
same,outcome,[17],inactive
same,outcome,[18],inactive
CCOC(=O)[C@]1(c2ccccc2)Oc2ccccc2[C@@H]1N,outcome,[17],inactive
same,outcome,[18],inactive
Nc1ccc(Oc2ccc(N)cc2)cc1,outcome,[17],inactive
Nc1cc(Cl)cc(C(=O)O)c1Cl,outcome,[9],inactive
same,outcome,[10],inactive
same,outcome,[11],inactive
same,outcome,[12],inactive
same,outcome,[13],inactive
same,outcome,[14],inactive
same,outcome,[15],inactive
Nc1ccc(Cl)cc1N,outcome,[18],inactive

# Source: PubChem BioAssay (EPA / NIEHS)
